Bioassay records from PubChem BioAssay.
Sfp inh – inhibitors of Bacillus subtilis Sfp phosphopantetheinyl transferase. Biochemical Sfp PPTase activity, qHTS. Potency, µM, for inactives: largest response in the series, negative = inhibition, actives largely listed as inhibitors. hit rate 3.5% among 310,000. Q9F4F7;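 note: the enzyme is Sfp with the accession as filed and its product quenches rhodamine fluorescence; 0% = enzyme reaction without inhibitor and -100% = no enzyme wells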
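Step 1, compound plus 15 nM Sfp-PPTase, 15 min, room temperature. Step 2, add rhodamine-CoA (5 uM) and BHQ-2-YbbR (12.5 uM). Step 3, read 525/598 nm fluorescence at 0 and 30 min.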
PLK1 PBD block – PLK1 (human) polo-box domain binding inhibition; P53350; Plk1 PBD binding of FITC phosphopeptide, fluorescence polarization; Potency, µM, without a hit: max response, negative = inhibition, hits mostly inhibitors; hit rate 2.8% among 360,000; AID 720504; note: series mostly up to about 57 µM; nearly all actives have a fitted effect of over 65% in size
Gal4-VP16 FLuc – Gal4-VP16 reporter inhibition counter-screen; Drosophila S2 Gal4-VP16 UAS-luciferase, luminescence, 20 h; Potency, µM (highest dose often 53.6 µM), inactives show at the top dose activity, negative = inhibition, most hits filed as inhibitors; hit rate 3.5% among 310,000;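 note: Gal4-VP16 expression switched on by copper sulfate through the metallothionein promoter; nearly all actives have a fitted effect of over 50% in size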
RORgamma inh – blocks mouse ROR gamma transcriptional activity. Potency, µM (titrated, usually from 53.6 µM), for inactives: at the top dose activity change, negative = inhibition, usual class: inhibitors. AID 2551. Drosophila S2 Gal4-RORgamma UAS-luciferase reporter, 20 h. hit rate 5.4% among 310,000. P51450; note: nearly all actives have a fitted effect of over 60% in size
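Read-out: Photinus luciferase luminescence; inhibitors lower reporter signal. Insect Schneider cells with Gal4-ROR gamma fusion under metallothionein promoter, UAS reporter; 700 uM final copper sulfate induction, 20 hr, ambient temperature.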
ALDH1A1 inh – inhibitors of human aldehyde dehydrogenase 1A1 | Purified ALDH1A1, NADH fluorescence, propionaldehyde substrate | hit rate 7.3% among 220,000 | AID 1030 | Potency, µM (titrated, usually from 75.3 µM), for the others: at the highest dose activity, negative = inhibition, most hits filed as inhibitors; active = well fitted inhibition curve with a large enough effect, not every such curve was filed as active; inconclusive = small, poorly fitted or top-dose-only effect, or another doubt; inactive = no such curve, though single readings can be large or run the other way;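 note: plate controls were no enzyme wells and a reference inhibitor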
Target sequence (P00352 whole entry, looked up): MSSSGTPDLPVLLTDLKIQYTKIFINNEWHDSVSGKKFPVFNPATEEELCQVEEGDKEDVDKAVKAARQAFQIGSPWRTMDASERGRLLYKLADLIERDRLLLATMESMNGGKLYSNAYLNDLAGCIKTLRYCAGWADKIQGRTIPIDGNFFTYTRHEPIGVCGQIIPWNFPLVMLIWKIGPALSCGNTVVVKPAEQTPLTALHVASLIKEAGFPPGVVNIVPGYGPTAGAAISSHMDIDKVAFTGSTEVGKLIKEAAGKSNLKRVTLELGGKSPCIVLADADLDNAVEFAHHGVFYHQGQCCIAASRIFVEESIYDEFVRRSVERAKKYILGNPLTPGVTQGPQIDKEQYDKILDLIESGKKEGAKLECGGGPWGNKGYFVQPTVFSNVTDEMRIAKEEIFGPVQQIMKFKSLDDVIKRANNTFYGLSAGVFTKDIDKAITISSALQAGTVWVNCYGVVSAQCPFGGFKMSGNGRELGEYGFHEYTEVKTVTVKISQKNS
An asterisk follows results filed as active; ? = inconclusive; / = no result given; [ ] = dose if it differs, or a comment. An excerpt weighted towards active compounds, which were near 12% of everything screened. Unless noted, calls come from the whole dose curve; as a rule, active = well fitted curve in the direction sought with a large enough effect; inconclusive = small, poorly fitted or top-dose-only effect, or another doubt; inactive = no such curve, though single readings can be large; an effect the other way counts as inactive or inconclusive. Unless noted, % is set by controls: 0 for no effect and ±100 for the full control effect; potency is the fitted concentration of half-maximal effect.

SMILES | Sfp inh | PLK1 PBD block | Gal4-VP16 FLuc | RORgamma inh | ALDH1A1 inh
CCCNC(=S)N1CCC(NC(=O)c2cccc(C)c2)CC1 | 1% | -11% | 0% | -13%[1.91 µM] | /
O=C(/C=C/c1ccco1)c1ccc(NC(=O)C23CC4CC(CC(C4)C2)C3)cc1 | 3.5µM* | -24% | ? | -8% | 25µM*
O=C(NC1CCN(C(=S)NCCc2ccccc2)CC1)C1CC1 | ? | -14% | ? | 10µM* | 1%
CO[C@@H]1CN(C)C(=O)c2cc(NS(=O)(=O)c3ccc(C)cc3)ccc2OC[C@H](C)N(Cc2nccs2)C[C@H]1C | / | -11% | / | / | /
CC(C)(C)c1csc(NNC(=O)c2ccc(Cl)cc2)n1 | 45µM* | ? | 7.1µM* | 0.45µM* | /
COc1ccc(S(=O)(=O)CC(=O)c2cc3cccc(C)c3oc2=O)cc1 | -5% | 27µM* | 4% | -15% | /
CSc1cccc(NC(=O)c2nnn(CC(=O)Nc3cc(C)cc(C)c3)c2N)c1 | 13% | 13µM* | -8% | -14% | /
CCCn1c(-c2ccncc2)n[nH]c1=S | ? | 0% | 6% | ? | -11%
Cc1cccc(NC(=O)CN(C)C(C)C(=O)Nc2ccc(S(=O)(=O)N3CCCC3)cc2)c1C (stereo unspecified) | / | -8% | / | / | /
CN(C(=O)CSc1ccccc1C(=O)O)C1CCCCC1 | -1% | -2% | -15% | -25% | 3.2µM*
CN(C)N1C(N)=C(C#N)C(c2cccs2)C2=C1CCCC2=O (stereo unspecified) | -20% | 30µM* | 13% | 31% | ?
CC1CC1C(=O)Nc1nc(-c2ccccc2)cs1 (stereo unspecified) | -2% | 2% | 0% | 23% | 10µM*
COc1ccc(NC(=S)Nc2ccc(N)c([N+](=O)[O-])c2)cc1 | ? | ? | ? | 2% | 25µM*
CCOC(=O)COn1c(=O)c(-c2ccc(C)cc2)[n+]([O-])c2ccccc21 | 6% | -3% | 6% | 30% | /
CC1CCCN(S(=O)(=O)c2ccc(NC(=O)c3cccc(-n4cnnn4)c3)cc2)C1 (stereo unspecified) | 2% | -15% | -1% | 3% | ?
COc1cccc(C(=O)NC(=S)Nc2ccc3c4c(cccc24)CC3)c1 | -12% | -5% | 11µM* | 3.5µM* | 14µM*
CCOC(=O)c1cnc(SCC(=O)OC)nc1N | -3% | -2% | -6% | 22% | -1%
CC(C)C(C)/C=C/C(C)C1CCC2C3=CCC4CC(=O)CC[C@@]4(C)C3CC[C@]21C (stereo partly specified) | 0% | / | -1% | -1% | -7%
COC(=O)[C@]12CCCCC=C1N(CCC1=CCCCC1)C(=O)[C@H](CC(=O)N1CCCCC1)C2 | / | -1% | / | / | /
O=c1cc(C(Cl)(Cl)Cl)oc2c1ccc1ccccc12 | 11% | -12% | 5.6µM* | 1.4µM* | 4%
COC(=O)c1c(NC(=O)CN2C(=O)c3ccccc3C2=O)sc(Cc2ccc3c(c2)OCO3)c1C | 6% | -8% | -6% | 0% | ?
Cc1nc2cc(NS(=O)(=O)c3c(C)c(C)cc(C)c3C)ccc2s1 | -4% | -11% | 11µM* | ? | ?
CC(=O)NS(=O)(=O)c1ccc(NS(=O)(=O)c2ccc3ccccc3c2)cc1 | 10% | -11% | 0% | 0% | /
COc1ccc(N(CC(=O)NCc2ccc(C)cc2)S(=O)(=O)c2c(C)nn(C)c2C)cc1 | 19% | 11% | 0% | 36% | 25µM*
Cc1ccc2nc(C3CCCN(C(=S)Nc4cccc(C)c4C)C3)[nH]c2c1 (stereo unspecified) | 5% | -9% | ? | 11µM* | -7%
SMILES | Sfp inh | PLK1 PBD block | Gal4-VP16 FLuc | RORgamma inh | ALDH1A1 inh
O=C(Nc1c(-c2ccc3c(c2)OCO3)[nH][nH]c1=O)c1ccccc1 | / | 13µM* | / | / | /
CCCCN1C(=O)C(CC(=O)NC2CC2)CC(C(=O)N2CCOCC2)=C1C (stereo unspecified) | / | -1% | / | / | /
COc1ccc([N+](=O)[O-])cc1N(CC(=O)N1CCN(Cc2ccccc2)CC1)S(C)(=O)=O | 10% | 12µM* | 15% | -1% | /
Cn1nnc(NC(=O)c2ccccc2)n1 | 11% | 2% | 20% | ? | 8%
COc1ccc(C2CC(c3ccc(OC)c(OC)c3)=NN2S(C)(=O)=O)cc1 (stereo unspecified) | 2% | 27µM* | ? | ? | /
O=C(CN1CCCCC1)N1CCCc2c1c(=O)oc1ccc(OCc3ccccc3)cc21 | -3% | -2% | -13% | -2% | ?
C/C=C/C1=Cc2ccccc2C(CC(=O)OC)N1C(=O)OC (stereo unspecified) | 9% | / | / | / | 0%[13.5 µM]
Cc1nn(Cc2ccccc2)c2c1C(c1ccc(Cl)cc1)C(C#N)=C(N)O2 (stereo unspecified) | 2% | 27µM* | -3% | 1% | ?
Cc1ccsc1/C=N/n1c(-c2ccccc2)n[nH]c1=S | -14% | -10% | -9% | 14% | ?
COCOCCn1cc(CN2CCS(=O)(=O)N(Cc3ccc(-c4ccc(OC)cc4)cc3)C(C(C)C)C2=O)nn1 (stereo unspecified) | / | -5% | / | / | /
COc1ccc(C(=O)Nc2nc3ccccc3s2)c(OC)c1 | 3% | 3.4µM* | / | / | /
O=C(Cc1ccccc1)Nc1ccccc1C(=O)Nc1ccccc1 | -3% | -7% | 2% | ? | 11%
C/C(CC(=O)NC1CCCC1)=N\NC(=O)C1CCCCC1 | 11% | -3% | -3% | 16µM* | -8%
Cc1ccc(OC2CCN(C(=O)[C@H]3O[C@@H](n4ccc(N)nc4=O)[C@H](O)[C@@H]3O)CC2)cc1 | / | -3% | / | / | /
O=C(Nc1nc2ccccc2s1)c1cc(-c2ccco2)nc2ccccc12 | 45µM* | -22% | 13µM* | ? | ?
CC1CN(C(=S)NC(=O)c2ccc(Cl)cc2)CC(C)O1 (stereo unspecified) | -11% | -10% | 0.79µM* | 1.6µM* | /
C[C@@H]1C=C[C@](Cc2ccccc2)(C(=O)NCCCNc2ncc(C(F)(F)F)cc2Cl)N1C(=O)c1ccccc1 | 9% | / | -1% | 23% | ?
NNC(=O)Nc1cccc(C(F)(F)F)c1 | 11% | -3% | 1% | 20% | ?
COc1ccc(CNC(=O)Cc2nn(C)c(=O)c3ccccc23)cc1 | 5% | -4% | 8.9µM* | ? | 0%
CCOc1cc(/C=C2\N=C(SC)SC2=O)cc([N+](=O)[O-])c1OC(C)=O | ? | ? | -15% | -7% | 28µM*
N#Cc1c(N)[nH]c(C(=O)c2ccccc2)c1-c1ccc(Cl)cc1 | / | -2% | / | / | /
COc1ccc(CNc2ccnc(-c3ccccc3OC)n2)c(OC)c1 | 14% | / | 0% | 22% | -8%
O=S(=O)(NC1CCCCC1)c1cccc2nsnc12 | 0% | -8% | 7% | 4% | /
COCCNC(=S)N/N=C/c1ccc([N+](=O)[O-])cc1 | 3% | -5% | ? | ? | /
NC(=O)CCCc1nc(-c2ccccc2Cl)no1 | 11% | 0% | ? | -5% | 3%
CC(=O)Nc1ccc(NC(=O)[C@H](C)NC(=O)c2ccco2)cc1 | 3% | -4% | 1% | -4% | /
O=c1c2ccccc2nc2ccc(NCc3ccco3)nn12 | 40µM* | -9% | -12% | -8% | ?
COc1ccc(/C=C/C(=O)NC(=S)NNC(=O)c2c(-c3ccccc3)noc2C)cc1 | 20% | -26% | 5µM* | 3.2µM* | ?
CCOC(=O)c1sc(N(Cc2ccccc2)C(=O)COC(=O)c2ccc(O)cc2)nc1C | -4% | 0% | ? | ? | 14µM*
O=C(Cn1cc(C(F)(F)F)ccc1=O)N/N=C/c1ccc(F)cc1 | 9% | -1% | -9% | 12% | 7%
